Data on four compounds can be found in PubChem BioAssay.

Activity calls are given as the source filed them.

Experiment [1] deals with Wnt5a (protein binding on small-molecule microarray). The experiment in a line: Wnt5a binders on small-molecule microarray, primary screen, biophysical, 635/667 nm fluorescence (AID 1142).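 Further: fluorescence read at 667 nm with signal to noise per printed feature.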 The settings on record: 635 nm fluorescence, higher = more signal.
A short description of experiment [2]: cell viability in Huh7 cells, primary screen, cytotoxicity control for HCV replication inhibitor project, CellTiter-Glo luminescence, basal, 48 h (AID 1143).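 Further: Huh7 hepatoma cells carrying a hepatitis C replication reporter with no stimulus; test concentration not given here.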 As to conditions: Huh7 HCV replicon, higher = more signal, called active from +8 up or from −8 down. On the technique in general: In ATP-based viability assays light output follows the ATP content of the culture.

Experiment [3] can be described thus: CREB reporter modulators without forskolin, primary screen, cell-based, PC12, CRE-LacZ reporter, unstimulated (AID 1145). As to conditions: no forskolin, luminescence, 4.5 h, higher = more signal, called active from +8 up or from −8 down.
Experiment [4] can be described thus: CREB reporter modulators under forskolin, primary screen, cell-based, PC12, CRE-LacZ reporter, forskolin-stimulated (AID 1146).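 Further: PC12 cells with 6xCRE LacZ reporter stimulated by forskolin 10 µM; beta-galactosidase reporter signal reflecting CREB driven transcription.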 As to conditions: luminescence, 4.5 h, higher = more signal, called active from +8 up or from −8 down.
The target in experiment [5] is Streptavidin (Streptomyces avidinii) (UniProt P22629). The experiment in a line: streptavidin binders on small-molecule microarray, primary screen, artefact control for SMM compound annotation, biophysical, 635/667 nm fluorescence (AID 1147).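 Further: signal reflects streptavidin binding to arrayed compounds as a control protein.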 As to conditions: streptavidin binding, higher = more signal.
Sequence of Streptavidin (Streptomyces avidinii) (P22629 whole entry, looked up): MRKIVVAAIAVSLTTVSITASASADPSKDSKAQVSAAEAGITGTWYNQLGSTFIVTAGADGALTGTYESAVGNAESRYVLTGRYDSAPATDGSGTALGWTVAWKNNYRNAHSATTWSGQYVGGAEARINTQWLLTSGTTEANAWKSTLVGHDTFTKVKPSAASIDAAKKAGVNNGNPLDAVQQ
Experiment [6] can be described thus: small-molecule binders of probe aInhba, primary screen, biochemical, small-molecule microarray, 635/667 nm fluorescence (AID 1148).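 Further: score merges 667nm spot fluorescence with signal-to-noise for antibody binding to printed compounds.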 As to conditions: higher = more signal.
The target of experiment [7] is Torsin-1A (Homo sapiens) (UniProt O14656). Briefly: torsin A binders from cell lysate, primary screen, small-molecule microarray, wild-type, 635/667 nm (AID 1149). As to conditions: COS7 hTOR1A-WT lysate, 635 nm fluorescence, higher = more signal.
Sequence of Torsin-1A (Homo sapiens) (O14656 whole entry, looked up): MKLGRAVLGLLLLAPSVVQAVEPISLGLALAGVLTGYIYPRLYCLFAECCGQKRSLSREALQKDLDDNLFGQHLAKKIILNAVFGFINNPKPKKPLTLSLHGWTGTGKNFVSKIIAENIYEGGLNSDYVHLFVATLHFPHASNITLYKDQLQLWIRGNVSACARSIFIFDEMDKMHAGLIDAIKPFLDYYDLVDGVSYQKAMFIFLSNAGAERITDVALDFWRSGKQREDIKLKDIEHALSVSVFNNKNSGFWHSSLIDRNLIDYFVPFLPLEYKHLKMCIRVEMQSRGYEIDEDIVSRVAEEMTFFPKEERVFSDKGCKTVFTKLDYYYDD
For experiment [8] the target is unchanged. Briefly: small-molecule binders of mutant TOR1A in lysate, primary screen, cell lysate, small-molecule microarray, COS7 lysate, 635/667 nm fluorescence (AID 1150).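 Further: score pools 667 nm emission and signal to noise measuring lysate protein binding.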 The settings on record: COS7 hTOR1A mutant lysate, 635 nm fluorescence, higher = more signal.
In experiment [9] the test system is Sonic hedgehog protein (Shh). The experiment in a line: small-molecule binders of Shh protein, primary screen, biochemical, small-molecule microarray, 635/667 nm fluorescence (AID 1151).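 Further: Shh protein binding to compounds spotted on small-molecule microarray slides; score combines spot fluorescence intensity with signal-to-noise across triplicate slides.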 The settings on record: small-molecule microarray binding, 635 nm fluorescence; higher = more signal.
Experiment [10] is described as follows: E. coli DRC41 culture turbidity changes, primary screen, E. coli filamentation inducer project, strain DRC41, OD650, 48 h (AID 1152).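 Further: E. coli MC1000 strain DRC41 lacking acrAB efflux pump and sulA.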 As to conditions: E. coli DRC41 (acrAB sulA), higher = more signal, called active from +8 up or from −8 down.
Experiment [11] in a line: small-molecule binders of probe aLefty1, primary screen, biochemical, small-molecule microarray, 635/667 nm fluorescence (AID 1153).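 Further: score merges spot fluorescence with signal-to-noise ratio from the scanned slide images.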 The settings on record: higher = more signal.
Experiment [12] is described as follows: PSAC antagonists in infected red cells, primary screen, cell-based, P. falciparum Indochina, OD700, 1 h (AID 1154). The settings on record: P. falciparum Indochina infected RBC osmotic lysis, higher = more signal, called active from +8 up or from −8 down.
Experiment [13] can be described thus: PSAC antagonists in infected red cells, primary screen, cell-based, P. falciparum Indochina, OD700, 2 h (AID 1155).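 Further: lysis reports solute entry through the parasite surface anion channel PSAC; channel blockers reduce lysis of infected cells.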 As to conditions: P. falciparum Indochina infected erythrocytes, osmotic lysis OD700; higher = more signal, called active from +8 up or from −8 down.
A short description of experiment [14]: osmotic lysis modulators in infected erythrocytes, primary screen, PSAC antagonist project, cell-based, P. falciparum Indochina, OD700, 3 h (AID 1156). As to conditions: higher = more signal, called active from +8 up or from −8 down.
A short description of experiment [15]: PSAC antagonists in infected red cells, primary screen, cell-based, P. falciparum Indochina, OD700, 18 h (AID 1157). The settings on record: P. falciparum Indochina infected erythrocytes, osmotic lysis OD700, 18 h; higher = more signal, called active from +8 up or from −8 down.
Experiment [16] is described as follows: modulators of S6 phosphorylation in cells, primary screen, cell-based, A549, cytoblot, luminescence, serum-stimulated (AID 1158).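 Further: serum-stimulated A549 lung adenocarcinoma cells; signal is phosphorylated S6 detected by cytoblot immunostaining with HRP secondary.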 The settings on record: A549 phospho-S6 cytoblot, 5 h, higher = more signal.
In experiment [17] the target is NADPH oxidase 2 (Homo sapiens) (UniProt P04839). Briefly: NOX2-dependent H2O2 signal modulators, primary screen, NOX inhibitor project, cell-based, HEK293-NOX2, PMA-stimulated, Amplex Red fluorescence (AID 1159). Further: test concentration not given here. As to conditions: 45 min, higher = more signal, called active from +8 up or from −8 down.
Sequence of NADPH oxidase 2 (Homo sapiens) (P04839 whole entry, looked up): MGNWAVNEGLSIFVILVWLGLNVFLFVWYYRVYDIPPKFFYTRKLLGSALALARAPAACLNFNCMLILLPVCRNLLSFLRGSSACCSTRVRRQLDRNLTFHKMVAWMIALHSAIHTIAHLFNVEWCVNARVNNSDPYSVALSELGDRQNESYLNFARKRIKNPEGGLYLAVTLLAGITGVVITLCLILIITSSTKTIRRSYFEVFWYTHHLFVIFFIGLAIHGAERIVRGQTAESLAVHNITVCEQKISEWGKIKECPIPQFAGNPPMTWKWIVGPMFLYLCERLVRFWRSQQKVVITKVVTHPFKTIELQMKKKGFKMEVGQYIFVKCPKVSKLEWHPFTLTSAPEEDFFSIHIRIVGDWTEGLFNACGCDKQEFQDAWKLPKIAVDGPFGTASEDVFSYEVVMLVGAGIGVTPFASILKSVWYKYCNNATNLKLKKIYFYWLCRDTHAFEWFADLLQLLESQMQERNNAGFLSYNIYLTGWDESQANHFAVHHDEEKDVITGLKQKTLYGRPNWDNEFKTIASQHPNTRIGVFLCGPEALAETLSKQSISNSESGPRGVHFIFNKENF
Experiment [18] concerns the target NADPH oxidase 4 (Homo sapiens) (UniProt Q9NPH5). The experiment in a line: NOX4-dependent H2O2 signal modulators, primary screen, NOX inhibitor project, cell-based, HEK293-NOX4, tetracycline-induced, Amplex Red fluorescence (AID 1160). As to conditions: 45 min, higher = more signal, called active from +8 up or from −8 down.
Experiment [19] deals with NADPH oxidase 5 (Homo sapiens) (UniProt Q96PH1). Briefly: NOX5-dependent H2O2 signal modulators, primary screen, NOX inhibitor project, cell-based, HEK293-NOX5, Amplex Red fluorescence (AID 1161). As to conditions: HEK293-NOX5, ionomycin, 45 min, higher = more signal.
Sequence of NADPH oxidase 5 (Homo sapiens) (Q96PH1 whole entry, looked up): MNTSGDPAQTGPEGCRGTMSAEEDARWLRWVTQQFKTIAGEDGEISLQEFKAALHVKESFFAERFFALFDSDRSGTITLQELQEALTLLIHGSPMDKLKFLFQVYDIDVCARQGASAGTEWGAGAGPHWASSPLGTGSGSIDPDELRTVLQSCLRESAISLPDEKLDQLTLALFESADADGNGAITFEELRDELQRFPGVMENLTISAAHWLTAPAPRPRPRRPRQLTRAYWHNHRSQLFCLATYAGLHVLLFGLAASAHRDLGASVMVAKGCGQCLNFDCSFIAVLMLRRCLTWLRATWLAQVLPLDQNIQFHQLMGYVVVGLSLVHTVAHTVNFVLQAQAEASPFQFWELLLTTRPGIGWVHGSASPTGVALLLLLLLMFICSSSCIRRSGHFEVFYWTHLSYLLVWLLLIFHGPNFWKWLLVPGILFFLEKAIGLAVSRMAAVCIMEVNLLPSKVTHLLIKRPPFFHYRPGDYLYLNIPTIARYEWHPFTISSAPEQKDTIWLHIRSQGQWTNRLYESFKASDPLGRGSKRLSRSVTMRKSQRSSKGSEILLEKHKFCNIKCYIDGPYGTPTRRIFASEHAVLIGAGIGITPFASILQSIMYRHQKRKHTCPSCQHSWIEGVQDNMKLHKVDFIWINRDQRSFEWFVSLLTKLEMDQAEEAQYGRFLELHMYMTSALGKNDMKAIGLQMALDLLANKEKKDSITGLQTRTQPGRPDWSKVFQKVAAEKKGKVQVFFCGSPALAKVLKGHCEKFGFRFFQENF
Experiment [20] in a line: A549 cell viability effects, profiling panel, calcein-AM fluorescence, 48 h, basal (AID 1162). Further: test concentration not given here. As to conditions: higher = more signal.

Sequence of NADPH oxidase 4 (Homo sapiens) (Q9NPH5 whole entry, looked up): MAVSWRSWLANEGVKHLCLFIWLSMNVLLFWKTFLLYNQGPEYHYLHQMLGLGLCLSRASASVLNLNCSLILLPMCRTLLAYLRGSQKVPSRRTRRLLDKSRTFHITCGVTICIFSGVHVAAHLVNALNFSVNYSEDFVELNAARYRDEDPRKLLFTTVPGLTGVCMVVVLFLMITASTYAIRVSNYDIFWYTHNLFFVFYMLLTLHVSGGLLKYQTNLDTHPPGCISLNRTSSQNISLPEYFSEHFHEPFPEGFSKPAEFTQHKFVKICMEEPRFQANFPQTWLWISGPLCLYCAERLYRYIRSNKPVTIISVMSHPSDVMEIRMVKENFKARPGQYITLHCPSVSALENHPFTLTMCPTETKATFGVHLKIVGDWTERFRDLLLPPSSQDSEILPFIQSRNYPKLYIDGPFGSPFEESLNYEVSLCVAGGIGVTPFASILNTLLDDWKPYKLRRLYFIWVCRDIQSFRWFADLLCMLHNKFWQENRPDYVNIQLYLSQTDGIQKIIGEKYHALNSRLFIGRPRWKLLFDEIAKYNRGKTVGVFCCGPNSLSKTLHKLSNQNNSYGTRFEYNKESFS

In the case of `C=C(CCCC)/C(=C/C[C@@H](OC(=O)c1ccncc1)c1ccc(OCCO)cc1)c1cnc2ccccc2c1`, the composite z-score in experiment [1] turned out to be 0.826; in [5], 1.72; in experiment [6] it was 0.108; with Torsin-1A (Homo sapiens) [7], 0.546; with Torsin-1A (Homo sapiens) [8], 0.653; in [9], 2.1. Besides, the composite z-score in experiment [11] was 0.199. Besides, the z-score in experiment [2] is -1.93 (inactive); in [3], 13.4 (active); in [4] it was -0.929 (inactive); in [10] it was 1.21 (inactive); in experiment [12] it was 26.2 (active); in experiment [13] it was 9.47 (active). In addition, the z-score in experiment [14] is 1.54 (inactive); in [15], 1.39 (inactive); in experiment [16], -0.175; in [17], -1.06 (inactive); in [18], -1.43 (inactive); in experiment [19], -0.922. In [20], the z-score is 0.4.
With `COCCOC(=O)N1C(=O)[C@@]2(c3cc(C#CCNC(N)=O)ccc31)[C@H](c1ccccc1OCCO)N1[C@H](c3ccccc3)[C@H](c3ccccc3)OC(=O)[C@H]1[C@@H]2C(=O)Nc1nc2ccccc2s1`, the composite z-score came to 0.141 in [1]; 0.789 in [5]; 0.061 in experiment [6]; 0.196 with Torsin-1A (Homo sapiens) [7]; 0.287 in the experiment with Torsin-1A (Homo sapiens) [8]; 0.312 in experiment [9]. This compound also returned a composite z-score in [11] of 0.0943. For the same compound, the z-score is -0.949 (inactive) in [2]; 0.0653 (inactive) in experiment [3]; 0.178 (inactive) in experiment [4]; 2.56 (inactive) in experiment [10]; 2.23 (inactive) in experiment [12]; -0.226 (inactive) in [13]. Further, the z-score in [14] was 0.653 (inactive); in [15], -0.809 (inactive); in experiment [16] it was 1.87; in experiment [17], 1.85 (inactive); in experiment [18] it was 1.5 (inactive); in experiment [19], 1.25. Further, the z-score in [20] was 0.323.
Consider `CC(C)C[C@@H]1NC(=O)[C@H]2C[C@@H](C(=O)NCCCC[N+](C)(C)C)[C@@H](c3cccc(OCCO)c3)N2C1=O`, for which the composite z-score was 0.223 in experiment [1]; -0.429 in [5]; -0.1 in experiment [6]; 2.05 in the experiment with Torsin-1A (Homo sapiens) [7]; 0.629 with Torsin-1A (Homo sapiens) [8]; 2.03 in experiment [9]. The compound further registered a composite z-score in experiment [11] of -0.243. The z-score in [2] is -1.01 (inactive); in experiment [3] it was -0.26 (inactive); in experiment [4] it was -1.21 (inactive); in experiment [10], 0.512 (inactive); in experiment [12] it was 2.25 (inactive); in [13], -1.73 (inactive). In addition, the z-score is -2.51 (inactive) in [14]; -2.05 (inactive) in [15]; 0.251 in experiment [16]; -1.8 (inactive) in experiment [17]; -0.815 (inactive) in experiment [18]; -1.49 in [19]. For the same compound, in experiment [20], the z-score was 1.01.
On to `NCCCCCNC(=O)[C@H]1C[C@H]2C(=O)NCC(=O)N2[C@H]1c1ccc(O)cc1`, for which the composite z-score is 0.518 in [1]; 1.72 in [5]; -0.0419 in experiment [6]; 1.69 in the experiment with Torsin-1A (Homo sapiens) [7]; 0.376 with Torsin-1A (Homo sapiens) [8]; 2 in experiment [9]. The compound also came in with a composite z-score in experiment [11] of -0.147. Further, the z-score in experiment [2] was -0.108 (inactive); in experiment [3], 0.679 (inactive); in experiment [4] it was 0.407 (inactive); in experiment [10] it was 1.01 (inactive); in experiment [12] it was 0.365 (inactive); in experiment [13], 0.113 (inactive). The z-score was -1.79 (inactive) in experiment [14]; 0.252 (inactive) in [15]; -0.565 in experiment [16]; 0.653 (inactive) in experiment [17]; -1.24 (inactive) in experiment [18]; 0.566 in experiment [19]. Also, in experiment [20], the z-score was -0.0704.
